Reference: PubChem BioAssay (NCI)
Compounds without any hit were thinned out: in the full panel of roughly 79,000, 15% have a hit. Calls of active or inactive are those of the source. No stated cut-off is given here; in the data, active means growth inhibition above about 70%; inactive means the rest.

Columns and labels:
[1] = NCI Yeast Anticancer Drug Screen. Data for the wt2 strain (AID 169);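 further: 0% = growth of vehicle-treated yeast cultures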; settings: S. cerevisiae wt2 strain growth inhibition, active compounds read high
Summary of the method: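 Growth of compound-treated yeast is measured and expressed as inhibition relative to vehicle-only controls.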

[2] = NCI Yeast Anticancer Drug Screen. Data for the mlh1 strain (AID 171);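 further: 0% = growth of vehicle-treated control cultures of the same strain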; settings: S. cerevisiae mlh1 strain growth inhibition, active compounds read high
Summary of the method: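 Test agents were incubated with yeast bearing a defined DNA damage repair or cell cycle control alteration; values are growth inhibition normalised to vehicle-treated cultures.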

[3] = NCI Yeast Anticancer Drug Screen. Data for the sgs1 strain (AID 173);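 further: 0% = growth of vehicle-only control cultures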; settings: S. cerevisiae sgs1 mutant, active compounds read high
Summary of the method: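 Strain with an altered DNA repair or cell cycle pathway exposed to compound. Growth then measured. Value = inhibition versus vehicle control.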

[4] = NCI Yeast Anticancer Drug Screen. Data for the mlh1 rad18 strain (AID 175); settings: S. cerevisiae mlh1 rad18 strain growth inhibition, active compounds read high
Summary of the method: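 A repair-deficient yeast strain is exposed to test compound, and growth is scored relative to vehicle-treated controls.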

[5] = NCI Yeast Anticancer Drug Screen. Data for the rad18 strain (AID 177); settings: S. cerevisiae rad18 mutant growth inhibition, active compounds read high
Summary of the method: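 DNA-repair-defective yeast; compound treatment; growth inhibition scored against vehicle.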

[6] = NCI Yeast Anticancer Drug Screen. Data for the rad52 strain (AID 147);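 further: 0% = growth of vehicle-treated control cultures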; settings: S. cerevisiae rad52 mutant growth inhibition, active compounds read high
Summary of the method: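 Growth of repair-deficient yeast cells was compared between compound-treated and vehicle-treated cultures to give percent inhibition.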

[7] = NCI Yeast Anticancer Drug Screen. Data for the wt1 strain (AID 149);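 further: 0% = growth of vehicle-treated wt1 cultures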; settings: S. cerevisiae wt1 strain (SPY 50644) growth inhibition, active compounds read high
Summary of the method: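 The wt1 strain was treated with compounds, and growth was compared with vehicle-treated cultures to give inhibition.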

[8] = NCI Yeast Anticancer Drug Screen. Data for the rad50EPP+ strain (AID 151);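 further: 0% = growth of vehicle-treated control cultures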; settings: S. cerevisiae rad50 mutant strain, active compounds read high
Summary of the method: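 Measured: growth inhibition of rad50EPP+ yeast. Reference: vehicle-treated controls. Screen uses strains with defined genetic alterations in DNA damage repair or cell cycle control.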

[9] = NCI Yeast Anticancer Drug Screen. Data for the mgt1 strain (AID 153); settings: S. cerevisiae mgt1 mutant growth inhibition, active compounds read high
Summary of the method: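 Compounds were applied to mgt1 mutant yeast, and growth was then compared against vehicle-treated control cultures to give percent inhibition.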

[10] = NCI Yeast Anticancer Drug Screen. Data for the rad50 strain (AID 155);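 further: 0% = growth of vehicle-only cultures of the same strain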; settings: S. cerevisiae rad50 strain growth inhibition, active compounds read high
Summary of the method: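 Cells are treated with compound, grown, and their growth is then scored against vehicle-only cultures of the same repair-deficient yeast strain.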

[11] = NCI Yeast Anticancer Drug Screen. Data for the mec2-1 strain (AID 157); settings: S. cerevisiae mec2-1 strain, active compounds read high
Summary of the method: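 Compounds were applied to mec2-1 yeast cells. Their growth was then compared with that of vehicle-treated cultures to give growth inhibition.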

[12] = NCI Yeast Anticancer Drug Screen. Data for the rad14 strain (AID 159);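 further: 0% = growth of vehicle-treated control cultures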; settings: S. cerevisiae rad14 strain growth inhibition, active compounds read high
Summary of the method: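 Readout: yeast growth inhibition, referenced to vehicle-only cultures. Strain bears a defined alteration in DNA damage repair.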

[13] = NCI Yeast Anticancer Drug Screen. Data for the sgs1 mgt1 strain (AID 161);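 further: 0% = growth of cultures given vehicle only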; settings: S. cerevisiae sgs1 mgt1 strain, active compounds read high
Summary of the method: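 Compounds are added to genetically altered yeast, and growth is compared with cultures given vehicle alone to give percent inhibition.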

[14] = NCI Yeast Anticancer Drug Screen. Data for the CLN2oe strain (AID 163);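 further: 0% = growth of vehicle-only control cultures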; settings: S. cerevisiae CLN2oe strain, active compounds read high
Summary of the method: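 Cells of an engineered yeast line with disturbed cell-cycle regulation are treated with compound. Inhibition of growth is then calculated relative to the vehicle-treated reference.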

[15] = NCI Yeast Anticancer Drug Screen. Data for the cln2 rad14 strain (AID 165);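 further: 0% = growth equal to vehicle treated cultures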; settings: S. cerevisiae cln2 rad14 strain, active compounds read high
Summary of the method: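 Strain: cln2 rad14 yeast, altered in cell cycle control and DNA damage repair. Read-out: growth inhibition vs vehicle.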

[16] = NCI Yeast Anticancer Drug Screen. Data for the bub3 strain (AID 167); settings: S. cerevisiae bub3 mutant strain, active compounds read high
Summary of the method: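 Part of a panel of yeast mutants defective in DNA damage repair or cell cycle regulation. Each strain is grown with compound, and inhibition is calculated relative to solvent-treated cultures.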

[17] = at 5.0 µM (retest, dose inferred, filed as 0.5)
[18] = at 50.0 µM (retest, dose inferred, filed as 5.0)

Measured: growth inhibition

CCOC(=O)C1=C(C)NC(C)=C(C(=O)OCCNC(=O)c2ccc(N=[N+]=[N-])cc2)C1c1ccccc1C(F)(F)F (centres undefined)
inactive: [1]; at 1.2 µM 0% | [1]; at 3.7 µM -2% | [1]; at 11.0 µM 0% | [1]; at 33.0 µM 5% | [1]; at 100.0 µM 19% | [2]; at 1.2 µM 6% | [2]; at 3.7 µM -5% | [2]; at 11.0 µM -1% | [2]; at 33.0 µM 9% | [2]; at 100.0 µM 28% | [3]; at 1.2 µM 1% | [3]; at 3.7 µM -2% | [3]; at 11.0 µM 1% | [3]; at 33.0 µM 32% | [3]; at 100.0 µM 65% | [4]; [17] 2% | [4]; [18] 43% | [4]; at 50.0 µM 32.5% | [5]; at 1.2 µM 3% | [5]; at 3.7 µM -4% | [5]; at 11.0 µM 4% | [5]; at 33.0 µM 8% | [5]; at 100.0 µM 23%

Cc1ccc([N+]2=NC(c3ccccc3)=NN(c3ccccc3)C2)cc1
inactive: [6]; at 1.2 µM 9% | [6]; at 3.7 µM 15% | [6]; at 11.0 µM 19% | [7]; at 1.2 µM 1% | [7]; at 3.7 µM 5% | [7]; at 11.0 µM 8% | [7]; at 33.0 µM 27% | [8]; at 1.2 µM 5% | [8]; at 3.7 µM 15% | [8]; at 11.0 µM 35% | [8]; at 33.0 µM 45% | [8]; at 100.0 µM 45% | [9]; at 1.2 µM 7% | [9]; at 3.7 µM 9% | [9]; at 11.0 µM 9% | [10]; at 1.2 µM 6% | [10]; at 3.7 µM 0% | [10]; [17] 15% | [10]; at 11.0 µM 2% | [10]; [18] 41% | [11]; at 1.2 µM -1% | [11]; at 3.7 µM -3% | [11]; [17] 2% | [11]; at 11.0 µM 1% | [11]; at 33.0 µM 65% | [11]; [18] 16% | [12]; at 1.2 µM 5% | [12]; at 3.7 µM 5% | [12]; at 11.0 µM 18% | [12]; at 33.0 µM 44% | [13]; [17] 10% | [13]; [18] 12% | [14]; at 1.2 µM 2% | [14]; at 3.7 µM -1% | [14]; at 11.0 µM 2% | [14]; at 33.0 µM 46% | [15]; [17] 11% | [15]; [18] 69% | [16]; at 1.2 µM 0% | [16]; at 3.7 µM -1% | [16]; [17] -2% | [16]; at 11.0 µM 12% | [1]; at 1.2 µM 0% | [1]; at 3.7 µM 4% | [1]; at 11.0 µM 7% | [2]; at 1.2 µM 1% | [2]; at 3.7 µM 4% | [2]; at 11.0 µM 7% | [3]; at 1.2 µM 0% | [3]; at 3.7 µM 1% | [3]; at 11.0 µM 5% | [4]; [17] 3% | [4]; [18] 45% | [5]; at 1.2 µM 2% | [5]; at 3.7 µM 11% | [5]; at 11.0 µM 11%
active: [6]; at 33.0 µM 90% | [6]; at 100.0 µM 96% | [7]; at 100.0 µM 96% | [9]; at 33.0 µM 89% | [9]; at 100.0 µM 97% | [10]; at 33.0 µM 84% | [10]; at 50.0 µM 97% | [10]; at 100.0 µM 95% | [11]; at 50.0 µM 91.8% | [11]; at 100.0 µM 96% | [12]; at 100.0 µM 96% | [13]; at 50.0 µM 95.3% | [14]; at 100.0 µM 96% | [15]; at 50.0 µM 95.8% | [16]; at 33.0 µM 94% | [16]; [18] 98% | [16]; at 50.0 µM 97.2% | [16]; at 100.0 µM 96% | [1]; at 33.0 µM 83% | [1]; at 100.0 µM 97% | [2]; at 33.0 µM 78% | [2]; at 100.0 µM 97% | [3]; at 33.0 µM 87% | [3]; at 100.0 µM 97% | [4]; at 50.0 µM 97.2% | [5]; at 33.0 µM 90% | [5]; at 100.0 µM 96%

Cc1ccc2nc(-c3cccc([N+](=O)[O-])c3)oc(=O)c2c1
inactive: [6]; at 1.2 µM 3% | [6]; at 3.7 µM 6% | [6]; at 11.0 µM 1% | [6]; at 33.0 µM -4% | [6]; at 100.0 µM -10% | [7]; at 1.2 µM -7% | [7]; at 3.7 µM -3% | [7]; at 11.0 µM -6% | [7]; at 33.0 µM -15% | [7]; at 100.0 µM -20% | [8]; at 1.2 µM -12% | [8]; at 3.7 µM 12% | [8]; at 11.0 µM 18% | [8]; at 33.0 µM 15% | [8]; at 100.0 µM 27% | [9]; at 1.2 µM -29% | [9]; at 3.7 µM -25% | [9]; at 11.0 µM -25% | [9]; at 33.0 µM -26% | [9]; at 100.0 µM -18% | [10]; at 1.2 µM -21% | [10]; at 3.7 µM -19% | [10]; [17] 31% | [10]; at 11.0 µM -34% | [10]; at 33.0 µM -31% | [10]; [18] 62% | [10]; at 50.0 µM 14.2% | [10]; at 100.0 µM -30% | [11]; at 1.2 µM -57% | [11]; at 3.7 µM -57% | [11]; [17] 39% | [11]; at 11.0 µM -62% | [11]; at 33.0 µM -53% | [11]; at 50.0 µM 11.8% | [11]; at 100.0 µM -70% | [12]; at 1.2 µM -10% | [12]; at 3.7 µM -6% | [12]; at 11.0 µM -4% | [12]; at 33.0 µM -19% | [12]; at 100.0 µM -16% | [13]; [17] -14% | [13]; [18] 33% | [13]; at 50.0 µM 27.6% | [14]; at 1.2 µM 15% | [14]; at 3.7 µM 22% | [14]; at 11.0 µM 20% | [14]; at 33.0 µM 9% | [14]; at 100.0 µM 8% | [15]; [17] 43% | [15]; [18] 59% | [15]; at 50.0 µM 13.2% | [16]; at 1.2 µM -23% | [16]; at 3.7 µM -23% | [16]; [17] 33% | [16]; at 11.0 µM -24% | [16]; at 33.0 µM -5% | [16]; at 50.0 µM 53.7% | [16]; at 100.0 µM -36% | [1]; at 1.2 µM -22% | [1]; at 3.7 µM -19% | [1]; at 11.0 µM -26% | [1]; at 33.0 µM -32% | [1]; at 100.0 µM -24% | [2]; at 1.2 µM -6% | [2]; at 3.7 µM -2% | [2]; at 11.0 µM -17% | [2]; at 33.0 µM -17% | [2]; at 100.0 µM -14% | [3]; at 1.2 µM -20% | [3]; at 3.7 µM -16% | [3]; at 11.0 µM -19% | [3]; at 33.0 µM -18% | [3]; at 100.0 µM -11% | [4]; [17] 34% | [4]; [18] 67% | [4]; at 50.0 µM 14.7% | [5]; at 1.2 µM -14% | [5]; at 3.7 µM -4% | [5]; at 11.0 µM -19% | [5]; at 33.0 µM -28% | [5]; at 100.0 µM -42%
active: [11]; [18] 75% | [16]; [18] 75%
